Shown are actives, neighbours in structure and some others; about 4.8% of the full set was active somewhere.
ALR inh – inhibitors of human ALR sulfhydryl oxidase, primary screen, biochemical, H2O2 detection, HRP-luminol luminescence, single point. FAD-linked sulfhydryl oxidase ALR (Homo sapiens), P55789. purified ALR, DTT oxidation. inhibition, % (no concentration beside the values). 3.8% of 290,000 active. AID 485317, 2010;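 active = mean replicate inhibition above about 79%, with every replicate also reaching it, limit read from the data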
Target sequence (P55789 whole entry, looked up): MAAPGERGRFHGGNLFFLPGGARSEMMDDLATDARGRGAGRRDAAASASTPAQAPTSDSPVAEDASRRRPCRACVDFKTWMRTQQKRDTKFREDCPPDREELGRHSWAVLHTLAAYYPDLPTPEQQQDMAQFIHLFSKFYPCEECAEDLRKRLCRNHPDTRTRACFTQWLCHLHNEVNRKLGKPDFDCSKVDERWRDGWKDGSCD
AI-2 QS modul – Vibrio harveyi AI-2 quorum sensing modulators, primary screen, JMH597 strain, luminescence/OD600 ratio; Vibrio harveyi JMH597 AI-2 luminescence/OD600 ratio, 9 h; active compounds read low; strain lacks LuxN and CqsS sensors; 0 = neutral-control median; activity change, % at 7.5 µM; 0.4% of 300,000 active; in the data active = activity change below about -75%, passing the limit was not always enough;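 note: luminescence divided by OD600 gain over 9 h not by final OD600 alone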
SUMO Mot1 rescue – yeast Mot1-301 growth rescue at high temperature, primary screen, SUMOylation pathway inhibitor project, S. cerevisiae, ATP luminescence, 38.5C; 1% of 320,000 active; AID 2716, 2010; S. cerevisiae Mot1-301 growth rescue; percent above DMSO median, 100 means doubled; growth rescue, % at 18.8 µM;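 active = every valid replicate shows activation above 250% relative to neutral control wells; inactive = the rest, any valid replicate at or below 250%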;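 note: OY570 slx delta 5 strain wells were the positive control but not used for scaling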
HIF act – HIF pathway transcriptional activators, primary screen, cell-based, U2OS HRE-luciferase, luminescence; U2OS HRE-luciferase reporter; normalized: DMSO 0%, desferrioxamine 100%; activation, % at 7.5 µM (by protocol); 0.32% of 300,000 active; AID 1910, 2009;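 active = mean activation of at least 10% of the iron chelator positive control signal, with at least half of replicates also reaching 10%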
The depositor's hits bear a star; ? = inconclusive; . = no result given.

SMILES | ALR inh | AI-2 QS modul | SUMO Mot1 rescue | HIF act
CCOc1ccc(NC(=O)CC2C(=O)N(c3ccc(OC)cc3)C(=S)N2Cc2ccccn2)cc1 (stereo unspecified) | -9.1 | 2.8 | 142.1 | -0.2
CC(C)(C)C(=O)NC(=S)N1CCCC1 | 2.9 | 20.1 | -10.4 | -0.1
CCOC(=O)C(=O)NNc1ccc(F)cc1 | 98.9* | 6.4 | 412.9* | -0.4
O=C(NC(=S)NCc1ccncc1)c1ccccc1 | 93.7* | 12.7 | -9.0 | -0.2
Cc1ccc(Cn2c(N/N=C/c3ccncc3)nc3c2c(=O)n(C)c(=O)n3C)cc1 | 97.2* | 12.2 | -7.6 | -0.4
O/N=C(\COc1ccccc1O)c1ccccc1 | 76.8* | 7.1 | -17.7 | 0.0
COc1ccc(NC(=O)CSc2nc3c(cc2C#N)CN(C)CC3)cc1 | 97.2* | 18.5 | 16.2 | 1.5
Cc1cccc(N=Nc2cnc(N)s2)c1 | 99.4* | 13.7 | 11.4 | 2.6
N#Cc1c(-c2ccccc2)nc(SCC(=O)Nc2ccc(OC(F)(F)Cl)cc2)[nH]c1=O | 98.6* | 13.8 | 147.1 | 0.2
CN(C)c1ccc(NC(=O)COC(=O)Cn2nnc3ccccc32)cc1 | 99.0* | -4.1 | 4.5 | -0.2
c1c2c(cc3sc(N4CCOCC4)nc13)OCO2 | 97.3* | 14.1 | -30.0 | 1.0
COc1cccc(/C=C/C(=O)OCC(=O)Nc2cccc(S(=O)(=O)NC3=NCCCCC3)c2)c1 | . | . | -22.2 | .
O=C(NCC1(N2CCCCC2)CCCCC1)c1cccc(S(=O)(=O)Nc2ccc(F)cc2)c1 | -1.1 | . | 9.0 | .
CNC(=O)NC(=O)CSc1nc2sccc2c(=O)n1-c1ccccc1 | -0.8 | 15.6 | -1.5 | -0.5
Cn1c(=O)[nH]c(=O)c2c1nc(SCC(O)CCl)n2Cc1ccccc1 (stereo unspecified) | 0.3 | 9.5 | -8.9 | -1.9
COc1ccc(NC(=O)C(=O)NNC(=O)c2ccc(Cl)cc2Cl)cc1 | 5.6 | 13.1 | -8.7 | 511.5*
O=C(Nc1ccncc1)c1cccc(S(=O)(=O)N2CCCC2)c1 | 1.3 | 11.6 | 24.2 | 0.0
Cc1ccn2cc(-c3ccc(Br)cc3)nc2c1 | . | 10.9 | 68.3 | -1.5
Cc1nn(-c2ccccc2)c(Cl)c1C(=O)OCC(=O)NCCc1ccccc1 | -12.0 | 46.1 | -8.1 | 0.0
CN(C)/N=C/c1ccc(Sc2ccccc2[N+](=O)[O-])o1 | 92.0* | 17.1 | 194.3 | -0.1
CCC(Sc1ncnc2c1nnn2-c1ccc(F)cc1)C(=O)OC (stereo unspecified) | 96.3* | 7.6 | -14.1 | 1.2
CCc1ccc(-c2nc(CN3CCCC(C(=O)NCCc4ccc(OC)c(OC)c4)C3)c(C)o2)cc1 (stereo unspecified) | . | 20.5 | -6.9 | -0.1
O=C(Nc1ccc(Nc2ccccc2)cc1)c1ccco1 | 92.0* | -96.4* | 21.4 | 2.9
COC(=O)c1ccccc1C(=O)N1CCC(CCC(=O)NC2CC2)CC1 | -15.8 | 27.2 | -10.3 | 0.0
S=c1[nH]c2ccccc2n2c(=S)[nH]nc12 | 98.7* | 4.7 | -3.2 | 0.6
SMILES | ALR inh | AI-2 QS modul | SUMO Mot1 rescue | HIF act
CCOC(=O)c1c(C)oc2c1cc(O)c1ccccc12 | -26.3 | 15.3 | 88.8 | 2.6
COc1cc(/C=N\NC(=O)c2ccc(-c3ccccc3)cc2)cc(OC)c1OC(C)=O | -1.5 | 7.6 | 2.3 | .
Cc1nn(C)cc1S(=O)(=O)Nc1ccc(F)c(F)c1 | -0.6 | 11.1 | 1.1 | -0.4
CCN1CCN(c2c(S(=O)(=O)c3ccc(C)c(C)c3)cnc3ccc(F)cc23)CC1 | -12.4 | 19.8 | -1.8 | 0.2
CN(C)c1ccc(N=C/C=C2\N(C)c3ccccc3C2(C)C)cc1 | 99.0* | 31.0 | -16.8 | 0.7
CCN(CC(=O)Nc1ccc(NC(C)=O)cc1)C(=O)CSc1ncnc2sc(C)c(C)c12 | 43.8 | 5.2 | 13.7 | -0.7
O=C(c1cccc(Cl)c1)N1CCN(Cc2ccc3c(c2)OCO3)CC1 | 6.7 | 17.6 | 7.8 | -1.0
CC(=O)Nc1nc(-c2ccc([N+](=O)[O-])cc2)cs1 | -11.8 | 17.5 | -1.2 | -0.6
CCc1ccc(OCC(=O)Nc2ccncc2)cc1 | . | -44.8 | 17.0 | -0.3
O=c1cc(CCl)nc(Cc2c(Cl)cccc2Cl)[nH]1 | -0.3 | 30.3 | 3.7 | 0.2
COc1ccc2cc(/C=N/NC(=O)CSCc3ccc([N+](=O)[O-])cc3)c(Cl)nc2c1 | 99.1* | 19.2 | 3.0 | 0.1
Oc1c(CN2CCCCC2)cc(COCc2ccccc2)c2cccnc12 | 8.4 | 29.0 | -5.5 | 132.0*
Cc1cccc(NC(=O)CSc2nc(-c3ccccc3)c(C#N)c(=O)[nH]2)c1C | 90.9* | 12.2 | 147.8 | 3.0
CCC1CCCCN1CCCNC(=O)c1ccc(N2CCCC2=O)cc1 (stereo unspecified) | -1.8 | 8.4 | 0.2 | -0.3
CCCCC(=O)NC(c1ccccc1OC)c1ccc2cccnc2c1O (stereo unspecified) | -11.3 | 6.3 | -2.6 | 62.9*
Cn1c(=O)c2c(nc(N/N=C/c3ccncc3)n2Cc2ccccc2)n(C)c1=O | 97.1* | 11.4 | -1.9 | 0.9
O=C(N/N=C/c1ccc(O)cc1)c1cccc(C(F)(F)F)c1 | 97.8* | 17.4 | -11.2 | 0.0
Cc1ccc(C(C)C)c(OCc2ccc(C(=O)N/N=C/c3ccc(O)c(O)c3)cc2)c1 | 97.4* | 48.6 | 4.0 | -3.6
O=C1CCCC2=C1C(c1ccc3c(c1)OCO3)c1c([nH]n(-c3ccccc3)c1=O)N2 (stereo unspecified) | 56.3 | 13.2 | -14.1 | 0.2
COc1ccc(C)cc1S(=O)(=O)n1cnc2ccccc21 | -3.4 | . | -0.7 | 0.8
COc1cc(C)c(C(=O)Oc2cc(C)c(C(=O)O)c(O)c2C)c(O)c1C | 96.8* | 19.6 | 1.2 | 0.9
CC(NS(=O)(=O)c1ccc(Br)cc1)C(=O)NCCc1ccccc1 (stereo unspecified) | -1.0 | 10.0 | -9.1 | 0.1
CCCCN(C(=O)COC(=O)COc1c(C)cc(C)cc1C)c1c(N)n(CCC)c(=O)[nH]c1=O | -38.7 | 17.2 | 286.5* | -1.0
COc1ccccc1NC(=O)C[n+]1ccccc1C | -5.1 | 4.9 | -8.3 | 0.1
CC(C)c1ccc(NC2CCCN(C(=O)c3ccnn3C)C2)cc1 (stereo unspecified) | ? | 11.2 | 4.6 | 0.6
Cc1cc(C)nc(N/N=C/C2=C(O)CC(c3ccccc3)CC2=O)n1 (stereo unspecified) | -4.2 | 21.6 | 2.6 | 22.4*
Cc1c(C)c2ccc(OCC(=O)NCCCN3CCCC3=O)cc2oc1=O | -19.9 | 16.7 | 40.1 | 0.1
Cc1cc(C)c(C(=O)CSc2nnc(C)c(=O)[nH]2)cc1C | 94.6* | 23.3 | -5.2 | -0.4

From PubChem BioAssay
